Screening results: PubChem BioAssay, National Center for Advancing Translational Sciences (NCATS)
CHX counter: counter-screen hit for Shiga toxin inhibitors, cycloheximide; cell reporter, cycloheximide protein synthesis inhibition counterscreen; max response, %; 300,000 tested, 12% active; in the data active means max response mostly above about 13%, no sharp cut-off; inactive means mostly below about 14%; further: read at 38.3 µM for the half of the compounds with a filed dose
Pf growth 48h: P. falciparum growth inhibition at 48 hours (one generation); P. falciparum luciferase growth in erythrocytes, 48 h; Potency, µM (doses to about 28.7 µM), hits mostly inhibitors; 310,000 tested, 5.9% active; AID 504832
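Luciferase-expressing parasites in RBCs, 2% Hct / 0.1% parasitemia final; RPMI 1640 + 0.5% Albumax; 37 C, 5% CO2, one generation; luminescence read-out, lower signal = inhibition.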
Shiga toxin inh: Shiga toxin inhibition; Vero cells, Shiga toxin protein synthesis inhibition reporter; inhibition, % at 38.7 µM; 290,000 tested, 9.2% active; AID 2315; in the data active means inhibition mostly above about 28%, no sharp cut-off; inactive means mostly below about 43%
FBPA Giardia inh: inhibitors of Giardia lamblia fructose-1,6-bisphosphate aldolase; 290,000 tested, 0.71% active; Potency, µM (top dose mostly 59.6 µM), most hits filed as inhibitors; purified Giardia FBPA; AID 2451; further: nearly all actives have a fitted effect of over 55% in size
Target sequence (A8B2U2 whole entry, looked up): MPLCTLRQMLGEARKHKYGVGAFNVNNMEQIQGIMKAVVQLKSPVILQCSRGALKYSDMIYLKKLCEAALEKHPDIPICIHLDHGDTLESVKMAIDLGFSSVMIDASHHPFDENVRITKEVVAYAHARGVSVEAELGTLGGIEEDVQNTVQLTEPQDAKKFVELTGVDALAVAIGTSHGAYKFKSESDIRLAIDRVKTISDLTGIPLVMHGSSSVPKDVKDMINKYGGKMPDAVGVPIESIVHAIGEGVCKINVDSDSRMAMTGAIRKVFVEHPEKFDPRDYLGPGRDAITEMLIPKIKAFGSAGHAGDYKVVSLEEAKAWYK
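40 nM FBPA preincubated 10 min at RT with compound (up to 57.5 uM final), then substrate plus GAPDH/TPI/NAD/arsenate coupling and diaphorase/resazurin added. Fluorescence read after 20 min at RT, 525/598 nm.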
NS1 function inh: influenza NS1 inhibition; AID 2326; Potency, µM (series often up to 46.1 µM); 270,000 tested, 0.4% active; calls by dose curve; further: actives are rising curves; nearly all actives have a fitted effect of over 50% in size
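In this qHTS, NS1 from influenza A is expressed in budding yeast, where it slows growth. Cells are switched from glucose to 2% galactose medium (pH 6.0, -URA), treated with compound, and growth recovery is read at OD600.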
Pf growth 96h: P. falciparum growth inhibition at 96 hour, primary screen for plastid delayed-death inhibitors; P. falciparum luciferase reporter growth, 96 h; Potency, µM (titrated, usually from 28.7 µM), hits mostly inhibitors; 320,000 tested, 6.9% active
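Erythrocytes infected with luciferase-expressing P. falciparum were dispensed at 2% hematocrit and 0.05% parasitemia (final), then incubated with compounds 96 hours at 37 C in 5% CO2. Luminescence after detection reagent addition reported growth.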
Each line names hits and unclear results; the compound was inactive in the other large screens. Only some compounds are listed: those with a hit (about 21% of all), similar ones and a draw of the others. Unless noted, the call rests on the fitted dose curve; in most records, active means well fitted curve in the direction sought with a large enough effect; inconclusive means small, poorly fitted or top-dose-only effect, or another doubt; inactive means no such curve, though single readings can be large; an effect the other way counts as inactive or inconclusive.

CC(C)c1ccccc1OCC(=O)Nc1cc(S(=O)(=O)N2CCOCC2)ccc1N1CCCC1	Pf growth 48h 5.2µM, Pf growth 96h inconclusive (no result: CHX counter, Shiga toxin inh, FBPA Giardia inh, NS1 function inh)
c1ccc2c(N3CCCCCC3)nc(-c3ccncc3)nc2c1	Pf growth 48h inconclusive
COc1cc2cncc(Cc3ccc(Cl)cc3)c2cc1OC	Pf growth 48h 8.3µM, Pf growth 96h inconclusive (no result: CHX counter, Shiga toxin inh, FBPA Giardia inh, NS1 function inh)
Cc1cc(C)c(-c2cc(C(=O)Nc3c(C)n(C)n(-c4ccccc4)c3=O)[nH]n2)c(O)c1	none
O=C(NCc1cccc(F)c1)C1CCC(=O)N(CC2CCCCC2)C1 (stereo not given)	none (no result: FBPA Giardia inh)
CCCCN(C(=S)SC)C1CCS(=O)(=O)C1 (stereo not given)	none
CCOC(=O)/C(C(=Nc1ccccc1)Nc1ccccc1)=C(\C)O	Pf growth 96h 10µM
COc1ccc(N2CCN(CCC(O)c3ccc4ccccc4c3)CC2)cc1 (stereo not given)	Pf growth 48h 3.3µM
O=C1CCC(=O)N1OCCOc1ccc(Cl)c2ccccc12	none
Cc1cccc(NC(=O)c2cnccn2)c1	CHX counter 17 (no result: Shiga toxin inh)
COc1cc(O)c(C(CCN2CCN(c3ccccc3)CC2)c2ccc(N(C)C)cc2)c(OC)c1 (stereo not given)	Pf growth 48h 0.83µM, Pf growth 96h 0.66µM
COc1ccc(N2CCN(C(=O)CNC(=O)c3ccc4ccccc4c3)CC2)cc1	Pf growth 48h inconclusive (no result: CHX counter, Shiga toxin inh, FBPA Giardia inh, NS1 function inh)
CN1CCN(c2nc(-c3ccc(Cl)c(Cl)c3)nc3ccccc23)CC1	Pf growth 96h inconclusive
CCOC(=O)CCCCC(=O)c1[nH]c(=O)[nH]c1CSc1nnc2c3cc(Br)ccc3n(C)c2n1	Pf growth 48h 10µM (no result: NS1 function inh)
Cc1ccccc1C(=O)O/N=C1\CCS(=O)(=O)c2sccc21	CHX counter 39, Shiga toxin inh 83
CC(C)(C)OC(=O)N1CC23CC(c4ccc(F)cc4)C(CC2S1(=O)=O)O3 (stereo not given)	none (no result: Pf growth 48h, NS1 function inh, Pf growth 96h)
O=c1cc(Nc2ccc3c(c2)OCCO3)[nH]c(=O)n1Cc1ccc(F)cc1	CHX counter 29, Shiga toxin inh 49
Cc1ccc(-c2nc(CSCC(=O)N3CCN(C(=O)c4ccco4)CC3)c(C)o2)cc1	none (no result: Pf growth 48h)
Cc1ccc(Nc2nnc(SCC(=O)NCCN3C(=O)CSC3=O)s2)cc1	CHX counter 13
O=C1NC2(CCCCCC2)C(=O)N1Cc1c(F)cccc1Cl	none (no result: Pf growth 48h)
CCOc1cc(C2C3=C(CC(C)(C)CC3=O)N(C)C3=C2C(=O)CC(C)(C)C3)ccc1O	Pf growth 48h inconclusive (no result: Shiga toxin inh)
Cc1ccc(-c2nc(CSCC(=O)N3CCOCC3)c(C)o2)cc1	Pf growth 48h inconclusive, Shiga toxin inh 72.6
Fc1ccc(CSc2ccc(-c3ccco3)nn2)cc1	CHX counter 19, Shiga toxin inh 33
CC(C)[C@H](NC(=O)[C@@H]1Cc2ccccc2CN1C(=O)OC(C)(C)C)C(=O)NCC1CCCO1 (stereo not given in full)	Pf growth 48h inconclusive
COc1ccc(-c2cc(-c3cc(OC)ccc3O)[nH]n2)cc1	CHX counter 45.1, Shiga toxin inh 97.4 (no result: Pf growth 48h, Pf growth 96h)
COc1ccc(N(C(=O)Cc2cccs2)C(C(=O)NC2CCCCC2)c2cccn2C)cc1 (stereo not given)	NS1 function inh inconclusive, Pf growth 96h inconclusive (no result: Pf growth 48h)
COc1cc2nc(CN(C)Cc3ccc(Cl)cc3)[nH]c(=O)c2cc1OC	Pf growth 96h inconclusive
COC(=O)c1cc(C(=O)c2ccc(Cl)cc2)n2c(=O)/c(=C\N(C)C)sc12	none (no result: NS1 function inh)
O=C(NNC(=O)c1cc2ccccc2o1)c1ccc(F)cc1	none (no result: CHX counter, Shiga toxin inh, FBPA Giardia inh, NS1 function inh)
Cc1cccc(NC(=O)c2cc(-c3c(C)cc(C)cc3O)n[nH]2)c1	Shiga toxin inh 51.3, Pf growth 96h 14.7µM
O=C(CSc1nnc2ncccn12)Nc1cccc2ccccc12	none
C/C(=N\NC(=S)Nc1cccc(C)c1)c1cc2ccccc2o1	Pf growth 48h inconclusive, Pf growth 96h 8.3µM
CN(C(=O)CSc1nc2ccc([N+](=O)[O-])cc2s1)C1CCS(=O)(=O)C1 (stereo not given)	Pf growth 48h inconclusive, Pf growth 96h 9.3µM
CC(=O)Nc1ccc(NC(=O)CSc2ccc(-c3ccco3)nn2)cc1	none
CC(C)Oc1ccc(CNC(=O)c2ccc3c(c2)N(C)CCS3)cc1	CHX counter 35, Shiga toxin inh 54
COC(=O)C1CCN(C(=O)COc2ccc(N(C)S(=O)(=O)c3ccc(C)cc3)cc2)CC1	Pf growth 48h 13.1µM, Pf growth 96h inconclusive (no result: CHX counter, Shiga toxin inh, FBPA Giardia inh, NS1 function inh)
Cc1ccc(C)c(NC(=O)COc2cccc3c2CCN(Cc2ccccc2C)C3=O)c1	Pf growth 48h inconclusive, Pf growth 96h 10µM
Cc1cc(C)c(O)c(-c2cc(C(=O)Nc3cccnc3)[nH]n2)c1	CHX counter 29.5, Pf growth 48h 2.94µM, Shiga toxin inh 98.0, Pf growth 96h 2.94µM
